Experimental findings from PubChem BioAssay AID504773 (Broad Institute, 2011) are described below.

Entries with a potency or affinity are not part of this list. Activity calls are given as the source filed them.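 Rule for the calls: active = polarization signal falls with dose and the fitted half-maximal concentration is at or below ten times the sample's top valid dose; inconclusive = flat curve at 30 to 70% inhibition, or poor fit; inactive = signal rises, flat within 30%, or potency beyond limit.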

This experiment has as its target Golgi-associated PDZ and coiled-coil motif-containing protein (Homo sapiens) (UniProt Q9HD26). Description: CAL PDZ peptide-binding inhibitors, dose response, biochemical, fluorescence polarization, Cerulean-tagged CAL PDZ, cherry-picks (AID 504773).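 Note: 0% = DMSO neutral wells and -100% = excess unlabeled competitor peptide wells.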 Particulars: 1 h; series mostly up to 50 µM; activity change, negative = inhibition: at the top concentration.
With `CC(C)CNC(=O)CC1Nc2ccccc2NC1=O` (configuration not stated), the “activity change, negative = inhibition” value is -8.18% (inactive). In the case of `COc1cc([N+](=O)[O-])ccc1NC(=O)CN1CCN(C(=O)c2ccco2)CC1`, the “activity change, negative = inhibition” value is -0.592% (inactive). Turning to `COCc1cc(C)nc(SCc2ccccc2)c1C#N`, the “activity change, negative = inhibition” value was -15.4% (inactive). In the case of `CCOc1ccc(C(=O)NC2CC3CCCC(C2)N3Cc2ccccc2)cc1` (configuration not stated), the “activity change, negative = inhibition” value is -24.1% (inactive). As to `COc1cccc(-c2cccc(NC(=O)C3CCN(Cc4ccc(CO)o4)CC3)c2)c1`, the “activity change, negative = inhibition” value was -61.6% (inactive).

In the case of `O=C(NCCc1cnc[nH]1)c1cccs1`, the “activity change, negative = inhibition” value is 8.56% (inactive). Take `CCNC(=S)N(CCN(CC)CC)Cc1cc2cc3c(cc2[nH]c1=O)OCCO3`: the “activity change, negative = inhibition” value is -12% (inactive). Consider `CCNC(=S)N1CCc2cc(OC)c(OC)cc2C1COc1ccc(OC)cc1` (configuration not stated), for which the “activity change, negative = inhibition” value is 19.7% (inactive). In the case of `O=C(COc1ccc(Cl)cc1Cl)Nc1nnc(C2=COCCO2)o1` it was 0.72% (inactive). `FC(F)(F)Oc1ccc(NC(=S)NCCCN2CCOCC2)cc1`: the “activity change, negative = inhibition” value was -72.2% (inactive).

As for `N#C/C(=C\c1c[nH]c2ccccc12)C(=O)NC1CC1`, the “activity change, negative = inhibition” value is -24% (inactive). With `CC(C)n1cc(C(=O)N2CCCC(N3CCN(c4ccc(F)cc4)CC3)C2)cn1` (configuration not stated), the “activity change, negative = inhibition” value is -11% (inactive). In the case of `COc1ccc(CC(=O)NCC2CCCN(Cc3cccc(SC)c3)C2)cc1` (configuration not stated), the “activity change, negative = inhibition” value is 26.5% (inactive). Consider `Cc1cccc(NS(=O)(=O)Cc2ccccc2)c1C`, for which the “activity change, negative = inhibition” value is 33.6% (inactive). As to `Cc1c(C)c2cc3c4c(oc3c(C)c2oc1=O)CCCC4`, the “activity change, negative = inhibition” value was 19.3% (inactive). Next, `CCCSC1=N/C(=C\c2ccc([N+](=O)[O-])o2)C(=O)S1`: 9.22% (inactive). As to `CCN1CCN(S(=O)(=O)c2ccc(OC)c3ccccc23)CC1`, the “activity change, negative = inhibition” value is 7.59% (inactive).

For the compound `COCCOC(=O)c1c(C)oc2ccc(OS(C)(=O)=O)cc12`, the “activity change, negative = inhibition” value was -40.2% (inactive). For `COc1ccc(Oc2nc3c(c(=O)n(C)c(=O)n3C)n2C)cc1`, the “activity change, negative = inhibition” value was 8.81% (inactive). Turning to `Cn1c(=O)c2c(nc(SCC(=O)NCC3CCCO3)n2Cc2ccc(F)cc2)n(C)c1=O` (configuration not stated), the “activity change, negative = inhibition” value was -69.9% (inactive).

With `COC(=O)c1cccc([N+](=O)[O-])c1CS(=O)(=O)c1ccc(C)cc1`, the “activity change, negative = inhibition” value was 27.4% (inactive). Turning to `CCN1C(=O)CS/C1=N\S(=O)(=O)c1ccc(Cl)cc1`, the “activity change, negative = inhibition” value is 17% (inactive). `COc1ccc(C(CNC(=O)COc2ccccc2-c2ccccc2)N2CCOCC2)cc1` (configuration not stated): the “activity change, negative = inhibition” value is -0.19% (inactive). With `COC(=O)C(C(=O)OC)c1ccc(N)cc1`, the “activity change, negative = inhibition” value was 14.9% (inactive). In the case of `CN(C)S(=O)(=O)c1ccc(Cl)c(NC(=O)CSc2nnnn2-c2ccc(O)cc2)c1` it was -24.1% (inactive).

For `CCN(CC)Cc1c(O)ccc2c1O/C(=C\C=C\c1ccccc1)C2=O`, the “activity change, negative = inhibition” value is -6.76% (inactive).

Turning to `Cc1ccccc1-n1c(C)c(C#N)c(=O)c(-[n+]2ccccc2)c1[S-]`, the “activity change, negative = inhibition” value is -36.7% (inactive). As to `COc1ccc2ccn(S(=O)(=O)c3ccccc3)c2c1`, the “activity change, negative = inhibition” value was -31.3% (inactive). As to `C[C@H](NC(=O)c1ccccc1Cl)C(=O)NCc1cccs1`, the “activity change, negative = inhibition” value is -55.6% (inactive). Regarding `O=C(O)c1cccc(Nc2ccc([N+](=O)[O-])cn2)c1`, the “activity change, negative = inhibition” value was 18.4% (inactive).

For `O=C(c1cccs1)N1CCN(C(=O)N2CCOCC2)CC1`, the “activity change, negative = inhibition” value is -23% (inactive). Regarding `O=C(CCc1nc(-c2ccc(Cl)cc2)no1)NC1CCCCC1`, the “activity change, negative = inhibition” value is 8.13% (inactive).

As to `Cc1cccc(N=Nc2c(O)[nH]c3ccc(F)cc23)c1`, the “activity change, negative = inhibition” value is -79.4% (inactive). With `CC12CCC(C(=O)N(CCCN3CCN(Cc4ccccc4)CC3)C1=O)C2(C)C` (configuration not stated), the “activity change, negative = inhibition” value is -37.3% (inactive). Take `Cc1ccc(-n2c(SCC(N)=O)nnc2-c2ccco2)cc1`: the “activity change, negative = inhibition” value was -58.1% (inactive). In the case of `C/C(=N\NC(=O)C(O)c1ccccc1)c1ccc(Cl)s1` (configuration not stated) it was 5.35% (inactive); in that of `O=C(CNCc1ccccc1)Nc1ccc(F)cc1`, 8.72% (inactive).
